For one experiment, the system named is Human papillomavirus type 1a E7 protein (residues 1-88). Put plainly: HPV1a E7 small-molecule binders, primary screen, biochemical, small-molecule microarray, residues 1-88, 635 nm (AID 1129). The note with it: small-molecule microarray binding, fluorescence 635 nm; higher = more signal.
Consider `COCC(=C=CC[C@@H](O)c1cccc(OCCO)c1)C[C@@H](O)COCc1ccccc1`, for which the composite z-score worked out at 1.09.

Consider `C=C(CCCC)C(=O)CC[C@H](OC(C)=O)c1ccccc1OCCO`, for which the composite z-score was -0.167.

The compound `CCC[C@@H]1C=C(C(=O)OCC)[C@H](c2ccccc2)N1S(=O)(=O)c1ccc(C)cc1` came in with a composite z-score of 1.14.

`COCCOC(=O)N1C(=O)[C@@]2(c3cc(C#CC4(O)CCCCCC4)ccc31)[C@H](C(=O)N1CCc3cc(OC)c(OC)cc3C1)[C@H]1C(=O)O[C@H](c3ccccc3)[C@H](c3ccccc3)N1[C@@H]2c1ccc(O)cc1` showed a composite z-score of 1.23.

Regarding `Cc1ccc(F)cc1S(=O)(=O)N[C@@H]1CCN(Cc2ccc3c(c2)OCO3)C1`, the composite z-score is -0.844.

Consider `COCCOC(=O)N1C(=O)[C@@]2(c3cc(C#CC4(O)CCCCCC4)ccc31)[C@H](c1ccc(OCCO)cc1)N1[C@H](c3ccccc3)[C@H](c3ccccc3)OC(=O)[C@H]1[C@@H]2C(=O)N1CCCCCCC1`, for which the composite z-score stood at 1.21.

Compound `CC(c1ccccc1)C(O)C1C=CC2C(=O)N(c3ccccc3)C(=O)C2N1Nc1ccc(C#N)cc1` (configuration not stated) showed a composite z-score of 1.22.

On to `COC(=O)C(CC#Cc1ccc2c(c1)[C@]1(C(=O)N2)[C@H](c2ccc(O)cc2)N2[C@H](c3ccccc3)[C@H](c3ccccc3)OC(=O)[C@H]2[C@@H]1C(=O)N1CCc2cc(OC)c(OC)cc2C1)C(=O)OC`, for which the composite z-score was 0.953.

Compound `C[N+](C)(C)CCCCCCNC(=O)[C@H]1C[C@H]2C(=O)NCC(=O)N2[C@H]1c1cccc(OCCO)c1` had a composite z-score of 0.283.

`COC(=O)c1c(CC[C@@H](CO)NC(=O)N[C@@H](Cc2ccccc2)Cn2cc(-c3cncn3C)nn2)oc(C(C)=O)c1C(=O)OC` gave a composite z-score of 0.873.

Compound `O=C1O[C@@H](c2ccccc2)[C@@H](c2ccccc2)N2[C@@H](c3ccc(O)cc3)[C@]3(C(=O)Nc4ccc(C#CC5=CCCCC5)cc43)[C@@H](C(=O)N3CCCCCCC3)[C@H]12` had a composite z-score of 1.06.

On to `COC(=O)C1=CC(CCCO)=CC(C2CC2)N(Cc2cccc(OC(F)(F)F)c2)C=C1C(=O)OC` (configuration not stated), for which the composite z-score came to 0.846.

For `COCCOC(=O)N1C(=O)[C@@]2(c3cc(C#CCC(C(=O)OC)C(=O)OC)ccc31)[C@H](C(=O)N1CCCCCCC1)[C@H]1C(=O)O[C@H](c3ccccc3)[C@H](c3ccccc3)N1[C@@H]2c1ccccc1OCCO`, the composite z-score stood at 1.18.

With `COCCOC(=O)N1C(=O)[C@@]2(c3cc(C#CCCO)ccc31)[C@H](c1ccccc1OCCO)N1[C@H](c3ccccc3)[C@H](c3ccccc3)OC(=O)[C@H]1[C@@H]2C(=O)N1CCc2cc(OC)c(OC)cc2C1`, the composite z-score is 1.22.

With `COC(=O)[C@@H]1N=C(c2ccc(OCCCO)cc2)O[C@@H]1c1ccccc1CN=[N+]=[N-]`, the composite z-score was 0.943.

Compound `COC(=O)[C@H](Cc1ccc(O)cc1)N1CC2=CCCC=C[C@@H]2[C@H]1[C@H](O)Cc1ccccc1` yielded a composite z-score of -0.24.

In turn, `C=CC[C@@]1(C(=O)N(C)C)N=C(c2ccc(OCCCO)cc2)O[C@@H]1c1ccccc1` registered a composite z-score of 1.24.

The target in another experiment is Focal adhesion kinase 1 (Homo sapiens) (UniProt Q05397). Kind of experiment: small-molecule microarray binders of FAK, primary screen, biochemical, 635/667 nm fluorescence, BSA, DTT (AID 1130).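 Further: composite of spot emission at 667 nm and signal to noise over triplicate slides.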 The following applies: PTK2 binding, 635 nm fluorescence, higher = more signal.
Sequence of Focal adhesion kinase 1 (Homo sapiens) (Q05397 whole entry, looked up): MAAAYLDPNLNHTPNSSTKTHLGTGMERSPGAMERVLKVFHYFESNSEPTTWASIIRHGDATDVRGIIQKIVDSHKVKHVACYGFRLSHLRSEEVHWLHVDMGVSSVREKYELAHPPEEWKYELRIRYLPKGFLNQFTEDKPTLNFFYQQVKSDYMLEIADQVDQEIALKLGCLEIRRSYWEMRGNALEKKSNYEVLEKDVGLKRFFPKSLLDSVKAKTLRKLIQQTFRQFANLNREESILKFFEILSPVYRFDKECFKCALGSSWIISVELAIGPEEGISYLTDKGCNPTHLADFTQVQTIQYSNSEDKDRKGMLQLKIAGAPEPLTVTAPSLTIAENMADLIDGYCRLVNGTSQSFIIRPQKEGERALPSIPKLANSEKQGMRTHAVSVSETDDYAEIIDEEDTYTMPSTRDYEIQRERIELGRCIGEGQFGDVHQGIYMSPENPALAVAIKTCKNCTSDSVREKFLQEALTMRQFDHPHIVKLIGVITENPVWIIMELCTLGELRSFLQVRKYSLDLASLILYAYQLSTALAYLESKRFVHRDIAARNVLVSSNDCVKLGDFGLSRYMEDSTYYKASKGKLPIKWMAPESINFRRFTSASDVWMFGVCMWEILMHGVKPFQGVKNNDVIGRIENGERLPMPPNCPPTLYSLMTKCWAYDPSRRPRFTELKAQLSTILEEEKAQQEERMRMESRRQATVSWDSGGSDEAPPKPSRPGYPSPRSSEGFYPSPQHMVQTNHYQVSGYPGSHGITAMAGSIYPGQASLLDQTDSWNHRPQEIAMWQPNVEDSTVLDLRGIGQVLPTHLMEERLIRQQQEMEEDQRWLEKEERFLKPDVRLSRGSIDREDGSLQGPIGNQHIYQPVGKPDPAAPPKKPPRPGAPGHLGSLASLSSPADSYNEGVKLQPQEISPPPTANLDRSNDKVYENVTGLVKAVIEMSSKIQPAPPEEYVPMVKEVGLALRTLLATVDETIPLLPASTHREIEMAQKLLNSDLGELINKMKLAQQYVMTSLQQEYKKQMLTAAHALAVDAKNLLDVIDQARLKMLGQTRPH
In turn, `CO[C@H]1O[C@H](CO)[C@@H](OC(=O)Nc2ccccc2)[C@@H]2OC(=O)[C@H](Cc3ccccc3)C/C=C/C[C@@H](Cc3ccccc3)C(=O)O[C@@H]12` gave a composite z-score of 0.473.

The compound `CCCCC(=C=CC[C@@H](O)c1ccc(OCCO)cc1)C[C@@H](O)c1ccccn1` had a composite z-score of 0.178.

`C=CCC(OC(C)=O)[C@@H]1[C@@H](N(Cc2cccc3ccccc23)C(=O)c2ccc(-c3ccccc3)cc2)c2cc(OCCCO)ccc2N1C(=O)c1ccc2ccccc2n1` (some centres not stated): the composite z-score was found to be 0.0785.

On to `COCCOC(=O)N1C(=O)[C@@]2(c3cc(C#CC4(O)CCCCCC4)ccc31)[C@H](c1ccc(OCCO)cc1)N1[C@H](c3ccccc3)[C@H](c3ccccc3)OC(=O)[C@H]1[C@@H]2C(N)=O`, for which the composite z-score is 0.528.

`COc1ccc([Si](C)(C)[C@H]2[C@H](CCO)O[C@@]3(C(=O)N(Cc4ccc(N5CCOC5=O)cc4)c4ccccc43)[C@@H]2C)cc1` gave a composite z-score of 0.5.

In turn, `Cc1c(-c2ccc(-c3ccc(Cl)c(Cl)c3)o2)nc(-c2ccccc2)c2c1CO[Si]2(C(C)C)C(C)C` came in with a composite z-score of -0.0127.

With `O=C1OCCC=C[C@H]2OC34C=CCN(CCN5CCOCC5)C(=O)[C@H]3N(CCCO)C(=O)[C@@H]4C12` (some centres not stated), the composite z-score was -0.251.

As for `COC(=O)[C@@]1(Cc2ccc(F)cc2)[C@H]2c3cc(C(=O)N(C)C)n(CCO)c3C[C@H]2CN1C(=O)c1ccccc1`, the composite z-score came out at 0.991.

With `CC(C)C[C@H]1NC(=O)[C@@H](C)NC(=O)[C@@]23C(=O)N[C@@H](Cc4ccccc4)C2[C@H](C)[C@@]2(C)O[C@H]2C3/C=C/C/C=C\CNC1=O` (some centres not stated), the composite z-score worked out at 0.82.

As for `N#Cc1ccc(C(O)C2C=CC3C(=O)N(c4ccccc4)C(=O)C3N2Nc2ccc([N+](=O)[O-])cc2)cc1` (configuration not stated), the composite z-score came to 0.895.

`CN(C)CCCC[C@@H]1NC(=O)[C@@H]2C[C@H](C(=O)NCc3ccc(F)cc3)[C@H](c3ccc(O)cc3)N2C1=O` displayed a composite z-score of -0.103.

For `CC(=O)c1ccc(C(O)C2C=CC3C(=O)N(C)C(=O)C3N2NC(=O)OC(C)(C)C)cc1` (configuration not stated), the composite z-score came out at 1.54.

Regarding `CO[C@H]1O[C@H](CO)[C@@H](OC(=O)Nc2ccc3c(c2)OCO3)[C@@H]2OC(=O)[C@@H](Cc3ccccc3)C/C=C/C[C@H](Cc3ccccc3)C(=O)O[C@@H]12`, the composite z-score came out at 0.458.

Regarding `O=C1NC(=O)C2C1C=CC(C(O)c1cccc(O)c1)N2Nc1ccc(Cl)cc1Cl` (configuration not stated), the composite z-score was determined as 0.263.

Turning to `Cc1ccc(S[C@]2(C(=O)NCCCN(C)C)CC(=O)N(Cc3ccccc3Cl)[C@@H]2c2ccc(CO)cc2I)cc1`, the composite z-score turned out to be 0.404.

In turn, `O=c1cccc(-c2ccccc2C(F)(F)F)o1` yielded a composite z-score of -0.0583.

Compound `COCCOC(=O)N1C(=O)[C@@]2(c3cc(C#CCC(C(=O)OC)C(=O)OC)ccc31)[C@H](c1ccc(OCCO)cc1)N1[C@H](c3ccccc3)[C@H](c3ccccc3)OC(=O)[C@H]1[C@@H]2C(=O)N1CCCCCCC1` returned a composite z-score of 0.899.

`C[C@H]1NC(=O)C([C@@H](C)OCc2ccccc2)NC(=O)[C@@]23C(=O)N[C@@H](Cc4ccccc4)C2[C@H](C)[C@@]2(C)O[C@H]2C3/C=C/C/C=C\CNC1=O` (some centres not stated): the composite z-score is -0.235.

`COCC(=C=CC[C@@H](O)c1cccc(OCCO)c1)C[C@@H](O)COCc1ccccc1` yielded a composite z-score of 0.112.

`C=C(CCCC)C(=O)CC[C@H](OC(C)=O)c1ccccc1OCCO` displayed a composite z-score of -0.176.

The compound `CCC[C@@H]1C=C(C(=O)OCC)[C@H](c2ccccc2)N1S(=O)(=O)c1ccc(C)cc1` registered a composite z-score of 0.898.

The compound `COCCOC(=O)N1C(=O)[C@@]2(c3cc(C#CC4(O)CCCCCC4)ccc31)[C@H](C(=O)N1CCc3cc(OC)c(OC)cc3C1)[C@H]1C(=O)O[C@H](c3ccccc3)[C@H](c3ccccc3)N1[C@@H]2c1ccc(O)cc1` showed a composite z-score of 0.427.

Compound `Cc1ccc(F)cc1S(=O)(=O)N[C@@H]1CCN(Cc2ccc3c(c2)OCO3)C1` displayed a composite z-score of -0.226.

`COCCOC(=O)N1C(=O)[C@@]2(c3cc(C#CC4(O)CCCCCC4)ccc31)[C@H](c1ccc(OCCO)cc1)N1[C@H](c3ccccc3)[C@H](c3ccccc3)OC(=O)[C@H]1[C@@H]2C(=O)N1CCCCCCC1`: the composite z-score is 0.175.

Take `CC(c1ccccc1)C(O)C1C=CC2C(=O)N(c3ccccc3)C(=O)C2N1Nc1ccc(C#N)cc1` (configuration not stated): the composite z-score turned out to be 0.648.

`COC(=O)C(CC#Cc1ccc2c(c1)[C@]1(C(=O)N2)[C@H](c2ccc(O)cc2)N2[C@H](c3ccccc3)[C@H](c3ccccc3)OC(=O)[C@H]2[C@@H]1C(=O)N1CCc2cc(OC)c(OC)cc2C1)C(=O)OC` yielded a composite z-score of -0.0453.

In turn, `C[N+](C)(C)CCCCCCNC(=O)[C@H]1C[C@H]2C(=O)NCC(=O)N2[C@H]1c1cccc(OCCO)c1` showed a composite z-score of -0.27.

In the case of `COC(=O)c1c(CC[C@@H](CO)NC(=O)N[C@@H](Cc2ccccc2)Cn2cc(-c3cncn3C)nn2)oc(C(C)=O)c1C(=O)OC`, the composite z-score is -0.179.

Compound `O=C1O[C@@H](c2ccccc2)[C@@H](c2ccccc2)N2[C@@H](c3ccc(O)cc3)[C@]3(C(=O)Nc4ccc(C#CC5=CCCCC5)cc43)[C@@H](C(=O)N3CCCCCCC3)[C@H]12` showed a composite z-score of 0.277.

Turning to `COC(=O)C1=CC(CCCO)=CC(C2CC2)N(Cc2cccc(OC(F)(F)F)c2)C=C1C(=O)OC` (configuration not stated), the composite z-score worked out at 1.03.

The compound `COCCOC(=O)N1C(=O)[C@@]2(c3cc(C#CCC(C(=O)OC)C(=O)OC)ccc31)[C@H](C(=O)N1CCCCCCC1)[C@H]1C(=O)O[C@H](c3ccccc3)[C@H](c3ccccc3)N1[C@@H]2c1ccccc1OCCO` returned a composite z-score of 0.945.

On to `COCCOC(=O)N1C(=O)[C@@]2(c3cc(C#CCCO)ccc31)[C@H](c1ccccc1OCCO)N1[C@H](c3ccccc3)[C@H](c3ccccc3)OC(=O)[C@H]1[C@@H]2C(=O)N1CCc2cc(OC)c(OC)cc2C1`, for which the composite z-score is 0.405.

Take `COC(=O)[C@@H]1N=C(c2ccc(OCCCO)cc2)O[C@@H]1c1ccccc1CN=[N+]=[N-]`: the composite z-score amounted to 0.841.

Compound `COC(=O)[C@H](Cc1ccc(O)cc1)N1CC2=CCCC=C[C@@H]2[C@H]1[C@H](O)Cc1ccccc1` returned a composite z-score of -0.0148.

For the compound `C=CC[C@@]1(C(=O)N(C)C)N=C(c2ccc(OCCCO)cc2)O[C@@H]1c1ccccc1`, the composite z-score was 0.356.

(Values after PubChem BioAssay.)
